# Test results taken from PubChem BioAssay AID1259374 (The Scripps Research Institute Molecular Screening Center, 2018).
# The whole screen tested about 650,000 compounds, of which about 5,900 (0.91%) were called active. Rule as the data show it: active = inhibition above about 50%; inactive = the rest. Shown is part of a subset that was picked to be rich in actives.
# Biological target: Microphthalmia-associated transcription factor (Homo sapiens) (UniProt O75030)
# Assay: MITF inhibitors, primary screen, biochemical, AlphaScreen, human (AID 1259374);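 also: 0% = vehicle wells with protein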
# Details: AlphaScreen MITF homodimerization, bead proximity signal; at 2.6 µM; stronger effect = higher value
# Sequence of Microphthalmia-associated transcription factor (Homo sapiens) (O75030 whole entry, looked up): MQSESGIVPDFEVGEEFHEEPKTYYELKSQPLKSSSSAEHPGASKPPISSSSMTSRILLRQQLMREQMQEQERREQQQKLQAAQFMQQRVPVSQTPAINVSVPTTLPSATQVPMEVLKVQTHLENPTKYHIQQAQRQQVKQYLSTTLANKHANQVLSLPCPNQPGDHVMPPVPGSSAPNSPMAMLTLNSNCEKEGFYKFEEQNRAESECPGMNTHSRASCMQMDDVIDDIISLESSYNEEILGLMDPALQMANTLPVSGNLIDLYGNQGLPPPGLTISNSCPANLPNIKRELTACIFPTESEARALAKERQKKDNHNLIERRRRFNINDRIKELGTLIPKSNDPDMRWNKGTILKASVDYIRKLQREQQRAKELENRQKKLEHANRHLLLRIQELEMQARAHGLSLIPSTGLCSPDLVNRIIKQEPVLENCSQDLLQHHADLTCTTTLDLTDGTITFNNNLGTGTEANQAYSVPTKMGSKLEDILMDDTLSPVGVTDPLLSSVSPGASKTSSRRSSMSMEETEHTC
row,SMILES,inhibition
1,C=CCNC(=O)c1sc(=S)n2c1[nH]c(=O)c1ccc(C(=O)OC)cc12,1.34% (inactive)
2,OC1CCCN(Cc2cccc(Cl)c2)C1 (configuration not stated),-10.4% (inactive)
3,CN1CCN(CCOCCOc2ccc3c(c2)CCC3)CC1,11.3% (inactive)
4,COc1cc(CN2CCN(Cc3cccnc3)CC2)cc(OC)c1OC,80.7% (active)
5,Cc1cc(S(=O)(=O)NCc2ccc3c(c2)OCO3)ccc1-n1cnnn1,11.8% (inactive)
6,COc1ccc(NC(=O)c2cc(C3CC3)on2)cc1,-14% (inactive)
7,COc1cccc(C(C)N(C)C(=O)c2cc(COc3ccc(C(C)=O)cc3)on2)c1 (configuration not stated),11.1% (inactive)
8,CSc1ccccc1C(=O)NCc1c(C)ncc2c1CCN(C(=O)c1cc(C)oc1C)C2,12.3% (inactive)
9,COc1ccc(OC)c(-n2nnnc2SCC(=O)N2CCc3ccccc32)c1,9.95% (inactive)
10,COc1ccc(CN2CCC3(CC2)CC3C(=O)NCc2ccccc2C(F)(F)F)cc1O (configuration not stated),0.47% (inactive)
11,CN(C)S(=O)(=O)c1ccc(C(=O)NCc2nnc(SCC(=O)N3N=C(c4cccs4)CC3c3ccc(F)cc3)n2C)cc1 (configuration not stated),-5.15% (inactive)
12,Cc1ccc(C2/C(=C(/O)c3ccc(Cl)cc3)C(=O)C(=O)N2CCN(C)C)cc1 (configuration not stated),-18.6% (inactive)
13,O=S(=O)(c1ccc(F)cc1)N1CCN(Cc2ccccc2C(F)(F)F)CC1,59.6% (active)
14,Cc1cccc(NC(=O)C(c2ccccc2)N2CCOCC2)c1 (configuration not stated),2.38% (inactive)
15,CCOc1ccc(Nc2n[nH]c(C)c2[N+](=O)[O-])cc1,-3.22% (inactive)
16,COc1ccc(Cn2nc(-c3ccncc3)oc2=O)cc1,3.66% (inactive)
17,CC(=O)N1CCN(C(=O)c2ccc(N3CC4CC(C3)c3cccc(=O)n3C4)c(NC(=O)c3cccnc3)c2)CC1 (configuration not stated),60% (active)
18,Cc1ccc(C(C)C)c(OCCN2CCNCC2)c1,74.9% (active)
19,CCOC(=O)C1CCCN(c2c(OCC)c(=O)c2=O)C1 (configuration not stated),-5.33% (inactive)
20,CC1SC2(CCCCC2)N(c2ccc(F)cc2)C1=O (configuration not stated),-0.68% (inactive)
21,CC1=CCC(C(=O)O)(C(=O)N/N=C/C2=C(O)CC(C)(C)CC2=O)CC1c1ccccc1 (configuration not stated),45.2% (inactive)
22,Cc1ccc(C(c2cc(Cl)c3cccnc3c2O)N2CCN(c3ccccn3)CC2)cc1 (configuration not stated),-1.76% (inactive)
23,C[n+]1ccc(C(=O)N/N=C/c2ccc(Cl)cc2Cl)cc1,0.41% (inactive)
24,O=Cc1ccc(OCc2ccc([N+](=O)[O-])cc2)c(I)c1,9.55% (inactive)
25,CN(Cc1ccccc1)C(=O)Cc1c(C(=O)O)n(C)c2ccccc12,12.8% (inactive)

row,SMILES,inhibition
1,O=[N+]([O-])c1c(Cl)cc(Cl)c2nsnc12,1.42% (inactive)
2,O=C(Nc1cccc(-c2nc3cccnc3s2)c1)C(F)(F)F,-3.61% (inactive)
3,Cc1ccc(CN2CCN(Cc3ccncc3)CC2)cc1,77.5% (active)
4,CCCCC(=O)NC(c1ccc(OC)cc1)c1cc([N+](=O)[O-])c2cccnc2c1O (configuration not stated),18.8% (inactive)
5,CCN(C(=O)Cc1nc(N)n[nH]1)C1(C(=O)Nc2ccc(C)cc2)CCCCC1,63% (active)
6,CCOC(=O)N1CCC(N(CCN(C)C)C(=S)Nc2cccc(F)c2)CC1,-2.5% (inactive)
7,Cc1cc(OCCN2CCN(C)CC2)ccc1C(C)C,59.4% (active)
8,COc1cccc(CN2CCN(Cc3ccc(C(F)(F)F)cc3)CC2)c1OC,77.8% (active)
9,CN1CCc2cc(CNC(=O)CC3C(=O)NCCN3CCc3ccccc3)ccc21 (configuration not stated),-15.3% (inactive)
10,CCOCc1nnc(NC(=O)C2CC(=O)N(c3ccc(C)cc3)C2)s1 (configuration not stated),9.92% (inactive)
11,COc1cc(C=O)ccc1OCC(=O)c1ccc(C)c(C)c1,11.1% (inactive)
12,CC(=O)N1C(=O)C(=O)c2cc(Cl)ccc21,-11.3% (inactive)
13,CCOC(=O)c1c(NC(=O)COc2ccc(C)cc2Br)sc2c1CCC(C)C2 (configuration not stated),14.2% (inactive)
14,CCOC(=O)N1CCN(Cc2cc(Br)c(OC)cc2OC)CC1,8.78% (inactive)
15,CC1=CC(C)(C)N2C(=O)C(=O)c3cc(OC(=O)C(C)(C)C)cc1c32,-9.06% (inactive)
16,Cc1ccc(CN2CCOCC2)c(C)c1,-2.63% (inactive)
17,Cc1cc2nc(N3CCCN(Cc4cccnc4)CC3)nc(C)c2cc1C,6.51% (inactive)
18,COCCNc1cc(-c2ccc(F)cc2)nc(C)n1,14.6% (inactive)
19,CC(=O)c1ccc(NC(=O)C(C)NCc2ccc(Cl)cc2)cc1 (configuration not stated),3.65% (inactive)
20,O=c1[nH]nc(SCc2cn3cc(Cl)ccc3n2)c(=O)[nH]1,-5.72% (inactive)
21,Cc1cccc(C(=S)N2CCOCC2)c1,-19.2% (inactive)
22,COC(=O)c1ccc(C2C(C(=O)OCCOc3ccccc3)=C(C)NC3=C2C(=O)CCC3)cc1 (configuration not stated),0.05% (inactive)
23,CCCc1[nH]n(-c2ccc(F)cc2)c(=O)c1CNN1CCOCC1,-2.83% (inactive)
24,NC(=O)COC(=O)/C=C/c1ccc(I)o1,52.1% (active)
25,OCC1CCN(C2CCCN(Cc3cccc(-c4ccco4)c3)C2)CC1 (configuration not stated),3.07% (inactive)

row,SMILES,inhibition
1,O=S(=O)(c1ccc(Cl)cc1)N1CCc2ccccc2C1,10.1% (inactive)
2,Clc1cccc(CN2CCN(c3ccccn3)CC2)c1,50.1% (inactive)
3,CC(CCn1cccn1)NC(=O)CCc1nnc(-c2ccccc2)o1 (configuration not stated),1.03% (inactive)
4,COc1ccc(CCN2CCC(c3nc(-c4ccc5c(c4)OCO5)no3)CC2)cc1OC,7.81% (inactive)
5,CCCN(CCC)C(=O)C(Cc1ccccc1)N1C(=O)C2C3C=CC(C3)C2C1=O (configuration not stated),-7.73% (inactive)
6,CCCCCc1ccc(-c2ccc(C(=O)Oc3ccc(-c4ccccc4)cc3)cc2)nc1,3.19% (inactive)
7,Cc1nc(N2CCCCC2C)c2c(C)c(C(=O)NC3CCCCC3)sc2n1 (configuration not stated),9.14% (inactive)
8,CC(=O)Nc1ccc(Oc2cc(NC(=O)c3cccc(F)c3)cc([N+](=O)[O-])c2)cc1,9% (inactive)
9,O=C(CC1(c2ccccc2F)CC(=O)N(C2CCCCC2)C1=O)N1CCOCC1 (configuration not stated),-8.12% (inactive)
10,CC(=O)C1=C(O)C(=O)N(CCCN(C)C)C1c1ccc(Br)cc1 (configuration not stated),4.38% (inactive)
11,CCNc1cc(Nc2ccccc2)c2c3c(onc13)-c1ccccc1C2=O,15.1% (inactive)
12,OC1CCCN(Cc2ccc3c(c2)OCO3)C1 (configuration not stated),6.89% (inactive)
13,O=C(NC1CCCCCC1)C1CCN(S(=O)(=O)c2cccc3nsnc23)CC1,-4.57% (inactive)
14,CN(CCC(=O)O)Cc1cccc(Cl)c1,69.7% (active)
15,CN(c1ccccc1)S(=O)(=O)c1ccc(C(=O)N2CCc3ccccc32)cc1,-6.36% (inactive)
16,CCOC(=O)C1C2C=CC3(CN(c4ccc(C)cc4)C(=O)C13)O2 (configuration not stated),0.13% (inactive)
17,CC(C)CCN1CCNC(=O)C1CC(=O)N1CCCO1 (configuration not stated),1.48% (inactive)
18,CNC(=O)c1c(NC(=O)C2CCCCC2)sc2c1CCC(C)C2 (configuration not stated),-7.36% (inactive)
19,Cc1nc2sc(C(c3ccco3)N3CCC4(CC3)OCCO4)c(O)n2n1 (configuration not stated),13.4% (inactive)
20,O=C(O)C1c2ccccc2C(=O)N(Cc2ccc(F)cc2)C1c1cccc(F)c1 (configuration not stated),10.8% (inactive)
21,O=C1NC(=S)N(c2ccccc2)C(=O)/C1=C/c1ccc(I)o1,59.5% (active)
22,O=C1NC(c2cccs2)C(C(=O)c2cccnc2)C(O)(C(F)(F)F)N1 (configuration not stated),-3.66% (inactive)
23,O=C(CSc1ncnc2ccccc12)Nc1nc2ccccc2s1,4.66% (inactive)
24,O=S(=O)(NCC(c1ccc2c(c1)OCO2)N1CCOCC1)c1cccs1 (configuration not stated),1.27% (inactive)
25,COc1ccc(CNCC2CN(CC(C)C)CCO2)cc1 (configuration not stated),54.3% (active)

row,SMILES,inhibition
1,Cc1[nH]c(=O)[nH]c(=O)c1S(=O)(=O)N1CCOc2ccccc21,5.78% (inactive)
2,COc1ccc(CNc2ccc3ncc(-c4cccc(O)c4)n3n2)cc1,-19% (inactive)
3,COc1ccc(CN2CCC(C(=O)N3CCN(Cc4ccccc4)CC3)CC2)cc1,52% (active)
4,CCOC(=O)C1=C(O)/C(=C\c2cccc(Cl)c2)N=C1C,-3.89% (inactive)
5,Cc1ccc(NC(=O)C2C3C=CC4(O3)C2C(=O)N(C2CCCCCCC2)C4C(=O)NC2CCCCC2)cc1Cl (configuration not stated),-0.34% (inactive)
6,COc1cc(C2C3=C(Nc4[nH]c(=O)[nH]c(=O)c42)C(=O)CC(C)(C)C3)ccc1O (configuration not stated),-4.39% (inactive)
7,O=C(Nc1ccc(C(=O)N2CCCCC2)cc1)c1cccc(I)c1,-4.21% (inactive)
8,COc1cc(CN2CCC(N3CCC(C(=O)NCC4CCCO4)CC3)CC2)cc(OC)c1 (configuration not stated),6.5% (inactive)
9,CCCCCCC1CCC(C(=O)Oc2ccc(C(=O)OCC)cc2)CC1 (configuration not stated),7.45% (inactive)
10,COc1ccc2c(c1)CC(C(=O)Nc1ccc(-c3cn[nH]c3)cc1OCC(N)=O)CO2 (configuration not stated),52.7% (active)
11,CCCCCCOC(=O)c1ccc(-c2ccc(-c3ccc(C(=O)OCCCCCC)cc3)cc2)cc1,14.5% (inactive)
12,CCOC(=O)c1[nH]c(COC(C)=O)c(CCC(=O)OC)c1C,-19.8% (inactive)
13,O=C(CN1CCCCCC1)N/N=C/c1ccc(Cl)cc1,20% (inactive)
14,CCS(=O)(=O)N1CCC(c2nnc(C3CC3)s2)CC1,1.6% (inactive)
15,Cc1cc(N2CCOCC2)ccc1/C=C1\C(=O)NC(=S)N(c2ccccc2)C1=O,-14.9% (inactive)
16,COc1ccccc1NC(=O)N1CCC(CO)(Cc2ccccc2Cl)CC1,-1.19% (inactive)
17,COc1cc(CN2CCC(O)CC2)cc(OC)c1OC,20.4% (inactive)
18,Oc1c(CN2CCOCC2)ccc(CN2CCOCC2)c1O,52% (active)
19,COc1cc(OC)c(OC)cc1CN1CCN(C(=O)c2cccs2)CC1,35.6% (inactive)
20,Clc1ccc(CN2CCN(CC3CC=CCC3)CC2)cc1 (configuration not stated),78.5% (active)
21,COc1ccc(C(=O)COC(=O)c2c3c(nc4ccccc24)CCCC3)cc1OC,0.37% (inactive)
22,COc1ccc(OC)c(CN2CCN(Cc3ccccc3OC)CC2)c1,65.1% (active)
